Measured values reported in ChEMBL document CHEMBL4513216, “Probing the Open Global Health Chemical Diversity Library for Multistage-Active Starting Points for Next-Generation Antimalarials” (ACS Infect Dis, 2020).
Hit rate of the full screen: of about 65,000 compounds, about 2,100 (3.2%) showed an effect of 50% or more. The median lay at about -52%. Only a selection was taken, and strong results are over-represented in it overall.

test system: Plasmodium falciparum; test: Screen against P. falciparum Asexual Blood Stage (ABS), at 5uM; assay type: functional, Dd2; settings: tested at 5 uM

Compound | INHIBITION
COc1ccc(-c2cc(CN)ccc2F)c(OC)c1OC | 13.4%
CN(C)CCN(Cc1ccc(Cl)cc1)C(=O)c1ccncc1 | 53.1%
O=C(NCCCn1ccnc1)NCC(c1ccco1)N1CCCC1 (stereo unspecified) | -96.3%
COc1ccc(Oc2cncc(C3CCCN3C(C)=O)n2)cc1 (stereo unspecified) | -40.9%
Cc1ccc(N2CCCC(NCc3ccccn3)C2)nn1 (stereo unspecified) | -71.8%
CCc1nc(C2CCCN2CC(=O)NCCOc2ccccc2)no1 (stereo unspecified) | 58.6%
CC(C)OCCCNC(=O)CN(c1ccc(F)c(F)c1)S(C)(=O)=O | -105%
COc1ccc(C2Nc3cc(Cl)ccc3C3=NCCN32)cc1OC (stereo unspecified) | 72.2%
COCCN(C)C[C@@H]1CN(C(=O)c2ccc(=O)n(C)c2)C[C@@H]1CO | -237%
O=C(NC1CCCN(CCCc2ccccc2)C1)C1=CCCCC1 (stereo unspecified) | 2.46%
Cc1cnc(N2C[C@@H]3[C@@H](C2)OCC(=O)N3CCN(C)C)nc1 | -122%
c1ccc2c(c1)nnn2CCCNC1CCOC2(CCOCC2)C1 (stereo unspecified) | -4.37%
CCOc1ccc(Cl)cc1C1CCCCN1 (stereo unspecified) | 68.8%
c1ccc(-c2nc(CCNC3CCOC4(CCOCC4)C3)no2)cc1 (stereo unspecified) | -81.3%
CS(=O)(=O)NC[C@H]1Cn2c(-c3ccc(Cl)cc3)cnc2CO1 | 57.1%
Cc1nc(COC[C@H]2CCC[C@]23CN(CC2CC2)CCO3)cs1 | 32.7%
CCN(CC)c1ccc2ccc(C(=O)NC3CC3)cn12 | -34.9%
CCc1cnc(NC(=O)NC2CCN(C)CC2)s1 | -80.8%
Cc1cc(N(C)CCN(C)C2CCCC2)n2nc(C)cc2n1 | 55.7%
OCC1CCN(Cc2cc3c(cc2Br)OCCO3)CC1 | -9.89%
Cc1cc(N[C@H]2CN(CC(C)(C)N3CCOCC3)C[C@@H]2C2CC2)ncn1 | 48.9%
Cc1cc(C)nc(NCCC(=O)Nc2ccc(Cn3cncn3)cc2)n1 | -92%
Cc1cc(C)c(Cn2cncn2)cc1CN1CCC(CN)C1 (stereo unspecified) | 69%
C[C@@H]1CCC[C@H](C)N1CC(=O)N1CCc2[nH]c(-c3ccccc3)nc2C1 | -64.1%
O=C(c1cscn1)N1CCC2(CCN(S(=O)(=O)c3ccccc3)C2)C1 (stereo unspecified) | -20.8%
c1ccc2oc(CCCN3CCCC3c3noc(C4CC4)n3)nc2c1 (stereo unspecified) | -21.2%

Compound | INHIBITION
O=C([C@@H]1C[C@@H]2CCN(CCc3ccccc3)C[C@H]2O1)N1CCCC1 | -35%
CCN1C(=O)CCCC12CCCN(C(=O)c1ccncc1F)C2 (stereo unspecified) | -46.7%
Cc1cccc(NC(=O)c2[nH]nc(C(C)C)c2Br)n1 | 57.6%
COc1ccc2c(c1)OC1(CCN(Cc3ccc(F)cc3)CC1)CC2=O | -50.5%
Cn1cnnc1C1CCCN(C(=O)NCCCn2cccn2)C1 (stereo unspecified) | -205%
Cc1nn(C)c(N2CCOCC2)c1CNCc1nccs1 | -58.2%
COc1cccc(CN2CC[C@H]3[C@@H](C2)[C@H](c2ccsc2)CN3C(C)=O)c1 | 54.8%
Cc1ccccc1CN1C[C@@H](CN(C)CCO)[C@@H](CO)C1 | 7.46%
CC(C)NC(=O)Nc1ccc(-c2nc(C(C)C)no2)cc1 | -60.3%
CSCCNc1ccc(C(=O)N(C)Cc2ccc3ccccc3n2)cn1 | -73.9%
CCNC(=O)NC(=O)CN1CCC(c2cccc(F)c2)C1 (stereo unspecified) | -4.74%
O=C(O)CNc1cc(-c2nccnc2N2CCCC2)c2cc[nH]c2n1 | -6.02%
CC(=O)NCCN1CCC(c2cccs2)CC1 | 6.31%
O=C(N1CCOCC1)[C@@]12CCO[C@@H]1CCN(Cc1cccc(F)c1)C2 | -26.7%
COCCCNc1ncc(-c2cccc(F)c2)c(-c2nccn2C)n1 | -138%
OC(CN1CCN(CCOCC(F)(F)F)CC1)c1ccccc1 (stereo unspecified) | -64.4%
CC(C)(C)c1cc(NC(=O)CN2CCCC2Cn2cccn2)on1 (stereo unspecified) | -91.6%
CCN(Cc1cc(Cl)ccc1OC)Cc1ncnn1CC | -33.4%
CC(C)CN1CCCC1c1ccc(C(=O)Nc2cc[nH]n2)s1 (stereo unspecified) | 44.6%
Cc1[nH]c2ccccc2c1-c1ccnc(N[C@@H](CO)C(C)C)n1 | -9.36%
CN(C)CCCNC(=O)c1cnc(Cc2ccc(F)cc2)s1 | 27.4%
COc1c(CNC2CCCOc3ccc(F)cc32)c(C(C)C)nn1C (stereo unspecified) | 38.8%
Cc1ncc(CN(C)CC(O)c2ccc(OC(F)(F)F)cc2)s1 (stereo unspecified) | 64%
Cc1c(CN2CCCC2(C)C(=O)N2CCOCC2)cnn1C (stereo unspecified) | -23.9%
Cn1cc(CN2C[C@H]3CCC[C@@]3(COCC3CC3)C2)cn1 | 54.1%
